# Laboratory results published in PubChem BioAssay (Tox21).
# Inconclusive results are not listed. A number with no mark means an inactive call. The call rests on the fitted dose curve.
# Target: Beta-2 adrenergic receptor (Homo sapiens) (UniProt P07550)
# Experiment: Adrenergic beta2 receptor (ADRB2) small molecule agonists, cell-based qHTS assay (AID 1963593)
# Conditions: CHO-ADRB2 cells, cAMP HTRF, 30 min; series mostly up to 92.4 µM; activation: at the top concentration
# Excerpt: National Center for Advancing Translational Sciences [NCATS]
# Division of Preclinical Innovation [DPI]
# U.S. Environmental Protection Agency [EPA]
# National Institutes of Environmental Health Sciences [NIEHS]
# National Toxicology Program [NTP]
# U.S. Food and Drug Administration [FDA]
# Beta adrenergic receptors (Beta-ARs) belong to the G-protein coupled receptor (GPCR) superfamily, includes three subtypes - beta1, beta2, and beta3. Beta1-AR is the predominant receptor subtype expressed in the heart, and beta2-AR is expressed in the kidney, lung, blood vessel and in the heart, and beta3 is found in the adipocytes. Beta1 and 2 ARs couple to Gs protein and elevate cyclic adenosine mono phosphate (cAMP), which activates protein kinase A and leads to the downstream signaling responsible for the physiological actions. Beta-AR agonists or antagonists are the most prescribed therapeutic agents for heart failure and asthma, and these were one of the first target receptors for the rational drug design. Tox21 10K compound library was screened using the cAMP-Gs dynamic assay (Cisbio Bioassays, Shelton, CT) to identify agonists/antagonists of the Gs-coupled human adrenergic, beta2 receptor (ADRB2) in the CHO-ADRB2 cell line (Codex BioSolutions, Inc. Gaithersburg, MD), which stably over-expresses ADRB2. The principle of cAMP-Gs dynamic assay is based on HTRF technology, which facilitates the fluorescence resonance energy transfer (FRET) between donor Europium cryptate and acceptor d2-labeled cAMP. The cAMP generated within cells competes with the red acceptor, d2-labled cAMP, for binding to the monoclonal anti-cAMP-cryptate (Europium donor). An increase in intracellular cAMP leads to the disruption of FRET signal, and the signal is inversely proportional to the cAMP concentration. Isoproterenol HCl (Sigma-Aldrich, St. Louis, MO) was used as a positive control in the screening.
# Tox21 Assay Protocol Summary:
# CHO-ADRB2 cells were dispensed at 1,000/well in 4uL assay medium into white/solid 1536-well plates (Greiner Bio-One North America Inc., Monroe, NC) using a Multidrop Combi dispenser (ThermoFisher Scientific, Waltham, MA). The assay plates were incubated at 37C and 5% CO2 for an overnight (18-20hr). Then positive control and test compounds dissolved in DMSO were transferred to the assay plates at 23nL using a Pintool station (Wako, San Diego, CA). Following the compound and positive control transfer, 1uL stimulation mix containing 100uM IBMX and 25uM Ro-20-1724 was added to each well of the assay plates using BioRAPTR Flying Reagent Dispenser (FRD, Beckman Coulter, Brea, CA). The assay plates were incubated at room temperature for 0.5hr. Then 2.5ul each d2-labled cAMP and anti-cAMP-cryptate solutions were added separately to each well of the assay plates using an FRD and the assay plates were incubated at room temperature for 1hr.
# On the % scale 0 is the no-effect control and ±100 the full control effect.
# Chain of Beta-2 adrenergic receptor (Homo sapiens) (P07550 whole entry, looked up): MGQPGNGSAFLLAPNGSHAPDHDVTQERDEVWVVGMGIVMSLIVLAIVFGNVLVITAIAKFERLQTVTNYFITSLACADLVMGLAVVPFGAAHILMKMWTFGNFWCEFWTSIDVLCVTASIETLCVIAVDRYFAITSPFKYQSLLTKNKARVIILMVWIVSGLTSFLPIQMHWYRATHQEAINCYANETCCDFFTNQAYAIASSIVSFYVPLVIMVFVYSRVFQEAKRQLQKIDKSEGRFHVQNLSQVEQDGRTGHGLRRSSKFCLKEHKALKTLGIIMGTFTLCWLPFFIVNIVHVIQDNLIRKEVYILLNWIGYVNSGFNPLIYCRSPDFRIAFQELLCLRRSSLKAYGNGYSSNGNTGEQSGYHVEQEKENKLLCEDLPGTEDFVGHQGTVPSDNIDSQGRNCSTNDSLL
row,Compound,activation
1,CC(=O)Nc1ccc2c(c1)Cc1ccccc1-2,-29.7%
2,CC(C(O)c1ccccc1)N(C)C/C=C/c1ccccc1 (stereo not given),-15.8% [at 42.5 µM]
3,O=S(=O)(Cl)c1ccccc1,-27.7%
4,Cc1c(COC(=O)[C@@H]2[C@H](/C=C(\Cl)C(F)(F)F)C2(C)C)cccc1-c1ccccc1,0.965%
5,C#CCN1C(=O)COc2cc(F)c(N3C(=O)C4=C(CCCC4)C3=O)cc21,7.26%
6,C[C@H](CN1CCOCC1)C(C(=O)N1CCCC1)(c1ccccc1)c1ccccc1,-0.757%
7,C1=CCC=C1,6.25%
8,CC(=O)NC1CCSC1=O (stereo not given),-0.932% [at 42.5 µM]
9,S=C=NCCc1ccccc1,13.4%
10,O=C(N/N=C/c1ccc([N+](=O)[O-])o1)c1cc([N+](=O)[O-])cc([N+](=O)[O-])c1O,0.476% [at 42.5 µM]
11,O=C(Nc1ccccc1)Nc1ccnc(Cl)c1,-4.82%
12,O=C(Cl)c1ccc(Cl)cc1,14.5%
13,CCC1(c2cccc(O)c2)CCCCN(C)C1 (stereo not given),2.86% [at 42.5 µM]
14,C=CC(=O)OCC,0.0358%
15,CC(Oc1cccc(Cl)c1)C(=O)O (stereo not given),-8.62%
16,CCCCP(CCCC)CCCC,14.1%
17,C#CC1(O)CCCCC1,11.4%
18,CCCCCCCCCCCCCCC(Br)C(=O)O (stereo not given),-2.65%
19,Cc1ncsc1CCCl,-17.7% [at 42.5 µM]
20,COc1cc(Cl)c(OC)cc1Cl,-16.4%

row,Compound,activation
1,Nc1n[nH]c(N)n1,34.5%
2,CNC(=O)Oc1cccc(C(C)C)c1,7.12%
3,Clc1ccc(C(OCCN2CCCCC2)c2ccccc2)cc1 (stereo not given),-11.6% [at 42.5 µM]
4,OC(c1ccc(F)cc1)(c1cncnc1)c1ccccc1Cl (stereo not given),-6.58%
5,CCS(=O)(=O)CCSP(=O)(OC)OC,-2.36%
6,c1cc[n+]2c(c1)-c1cccc[n+]1CC2,12.7% [at 42.5 µM]
7,COc1cc(C=O)cc2c1[C@H](COC(N)=O)[C@]1(OC(C)=O)ON2C[C@H]2[C@@H]1N2C(C)=O,-13.4%
8,ClC(Cl)Br,-9.55%
9,CCCCCCCCCC(=O)O[C@H]1CC[C@H]2[C@@H]3CCC4=CC(=O)CC[C@@H]4[C@H]3CC[C@]12C,-0.363% [at 42.5 µM]
10,CCOP(=S)(OCC)Oc1ccc(S(C)=O)cc1 (stereo not given),-24.7%
11,CCCCn1cc[n+](C)c1.[Cl][Fe-]([Cl])([Cl])[Cl],18.9%
12,Cc1ccccc1C(=O)Nc1cccc(OC(C)C)c1,-8.86%
13,COCC(C)N(C(=O)CCl)c1c(C)csc1C (stereo not given),11.1%
14,O=C=Nc1ccc(Cl)cc1,-10.8%
15,COP(N)(=S)Oc1ccccc1C(=O)OC(C)C (stereo not given),6.61%
16,Cc1ccc2cc3c(ccc4ccccc43)c3c2c1CC3,0.605% [at 42.5 µM]
17,Nc1ccc(Cl)cc1C(=O)c1ccccc1F,19.4% [at 42.5 µM]
18,CCC(C)(c1ccc(O)cc1)c1ccc(O)cc1,-17.1%
19,CC(C)[C@H](C(=O)O[C@H](C#N)c1cccc(Oc2ccccc2)c1)c1ccc(Cl)cc1,-1.17%
20,CC(=O)O.CC(=O)O.CC(=O)O.CC(=O)O.CC(=O)O.CC(=O)O.CC(=O)O.O.O.[Cr].[Cr].[Cr],-11.1%
